MMP-13 inhibitor: human MMP13 inhibitors, primary screen, biochemical, FRET peptide cleavage; AID 570, 2006; MMP-13 fTHP FRET cleavage, Mca fluorescence; Collagenase 3 (Homo sapiens), P45452; inhibition, % at 4 µM; actives 0.07% (n = 65,000);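 active = inhibition above the mean of compound-free control plate wells plus 3 SD, cut at about 14% in these data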;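 note: 0% = DMSO wells and 100% = wells with reference MMP-13 inhibitor after basal subtraction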
M1 antagonist: antagonists of rat M1 muscarinic receptor; B-score at 10 µM; CHO-M1 cells, Fluo-4 calcium, ACh EC80 antagonist mode; stronger effect = lower value; actives 3.4% (n = 64,000); Muscarinic acetylcholine receptor M1 (Rattus norvegicus), P08482;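 active = calcium fluorescence response, raw or row-and-column corrected B-score, differing from the plate sample mean either way at a set confidence level, mostly lower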
Cdc25B block: inhibitors of Cdc25B phosphatase catalytic domain, primary screen, biochemical, OMFP fluorescence | actives 0.1% (n = 65,000) | recombinant Cdc25B, OMFP fluorescence Ex485/Em525 | inhibition, %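 (compounds tested at 10 µM final in the well)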 | M-phase inducer phosphatase 2 (Homo sapiens), P30305; in the data active = inhibition above about 50%
Target sequence (P30305 whole entry, looked up, the tested form may be a part): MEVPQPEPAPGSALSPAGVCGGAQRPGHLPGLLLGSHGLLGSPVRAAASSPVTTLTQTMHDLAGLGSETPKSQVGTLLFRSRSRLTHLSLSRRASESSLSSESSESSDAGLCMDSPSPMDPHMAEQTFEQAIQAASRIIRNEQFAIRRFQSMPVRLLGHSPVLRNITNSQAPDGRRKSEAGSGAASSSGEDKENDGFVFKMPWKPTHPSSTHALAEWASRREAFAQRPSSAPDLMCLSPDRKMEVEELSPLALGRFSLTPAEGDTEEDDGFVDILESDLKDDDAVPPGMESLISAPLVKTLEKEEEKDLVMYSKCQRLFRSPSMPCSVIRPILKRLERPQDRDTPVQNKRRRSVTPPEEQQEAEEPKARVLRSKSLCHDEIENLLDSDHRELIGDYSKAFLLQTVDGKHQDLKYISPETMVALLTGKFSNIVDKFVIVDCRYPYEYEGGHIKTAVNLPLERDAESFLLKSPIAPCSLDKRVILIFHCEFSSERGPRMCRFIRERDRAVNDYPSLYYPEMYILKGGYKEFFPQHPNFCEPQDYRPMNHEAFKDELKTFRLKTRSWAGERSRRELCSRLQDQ
Hsp90 block: tumor Hsp90 inhibitors, primary screen, cell lysate, fluorescence polarization, NCI-N417 lysate; Cy3B-geldanamycin FP displacement; inhibition, % at 30 µM; actives 0.35% (n = 64,000);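 active = inhibition above 50%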;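 note: 0% = tracer plus lysate wells and 100% = tracer alone without lysate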
M1 ag: M1 muscarinic receptor agonists, primary screen, CHO-M1 cells, Fluo-4 calcium, agonist mode. Muscarinic acetylcholine receptor M1. Fluo-4 calcium fluorescence; stronger effect = higher value. B-score at 10 µM. actives 3% (n = 64,000);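 active = fluorescence rise, raw or as B-score row- and column-corrected plate score, outside the 99.7% band of its plate's samples, either direction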
MKP-1 inh: MKP-1 phosphatase inhibitors, primary screen, biochemical, in vitro. Dual specificity protein phosphatase 1 (Homo sapiens), P28562. recombinant MKP-1, OMFP hydrolysis fluorescence. inhibition, %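 (compounds tested at a single concentration somewhere between 10 and 100 µM)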. actives 0.15% (n = 65,000);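 active = inhibition above about 50%, limit read from the data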;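 note: 0% = DMSO max control wells and 100% = wells with enzyme stopped by NaOH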
M1 antag conf: rat M1 muscarinic receptor antagonists, confirmation, CHO cells, Fluo-4 calcium, duplicate. shares compounds with M1 antagonist. ACh EC80 antagonism; stronger effect = lower value. calcium response (max-min fluorescence) at 10 µM. actives 43% (n = 1,700). AID 677, 2007;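 active = calcium response below the same-plate mean of wells given acetylcholine alone at its 80%-effect dose, minus 3 SD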;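 note: raw fluorescence intensity difference in arbitrary instrument units and not normalized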
mGluR4 antag: human mGluR4 response to M1 antagonist hits, M1 allosteric modulator project, cell-based, antagonist mode, secondary assay 1; fluorescence response (max-min) at 10 µM; CHO-mGluR4 calcium flux, Fluo-4 fluorescence, glutamate EC80; stronger effect = lower value; shares compounds with M1 antagonist; actives 0.9% (n = 1,700);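 active = fluorescence response below the plate's average for near-maximal glutamate wells, less 3 SD of those wells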;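 note: raw unnormalized fluorescence span taken in the window right after glutamate addition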
Numbers without * were called inactive; i = inactive; . = not tested or not shown. Hits are enriched below; roughly 6.1% of the tested compounds scored in any of these assays.

SMILES | MMP-13 inhibitor | M1 antagonist | Cdc25B block | Hsp90 block | M1 ag | MKP-1 inh | M1 antag conf | mGluR4 antag
COC(=O)c1ccccc1NC(=O)N1CCN(C/C=C/c2ccccc2)CC1 | 1 | -4.1* | -7 | 0 | 0.12 | -4 | 507 | 238
O=C(NCCN1CCOCC1)c1ccc2c(c1)N(Cc1ccc(F)cc1)C(=O)CS2 | 2 | -9.1* | -33 | -1 | 0.47 | -3 | 398* | 214
COC(=O)c1ccc(CN(c2ccc(C)cc2)S(=O)(=O)c2ccc3c(c2)OCCO3)o1 | 3 | -0.43 | -2 | -1 | 1.1 | 27 | . | .
COc1ccccc1OCC(=O)N(Cc1nc(-c2ccc(Cl)cc2)no1)C(C)C | 1 | -0.64 | -2 | -1 | -0.17 | 10 | . | .
COc1cc(OC)c(NC(=O)CCNS(=O)(=O)c2cc(Br)cnc2N)cc1Cl | -4 | -6.9* | -9 | 1 | 0.24 | -2 | 549 | 253
Cc1ccc(Cn2c(CN3CC(C)OC(C)C3)nc3c2c(=O)[nH]c(=O)n3C)cc1 (configuration not stated) | -5 | -5.2* | -6 | -4 | 0.036 | 28 | 546 | 183
O=C(c1ccc(S(=O)(=O)N2CCCCCC2)cc1)N1CCN(c2ccccn2)CC1 | 4 | -2.1* | 3 | -15 | -0.55 | 20 | 507* | 203
Cn1c(Cn2nnc3ccccc32)nnc1SCC(N)=O | 4 | 0.37 | 1 | -3 | 0.15 | -23 | . | .
CC(=O)c1ccccc1NS(=O)(=O)c1c(C)nn(-c2ccccc2)c1C | 4 | -3.4* | -2 | -7 | -0.87 | 0 | 569 | 241
CN(C)c1ccc(C(=S)NCc2ccco2)cc1 | 4 | 0.65 | -9 | -17 | -0.64 | 3 | . | .
CCc1ccc(NC(=O)Nc2cccs2)cc1 | -1 | -2.3* | -10 | -5 | -0.46 | -6 | 569 | 215
Cn1c(=O)c2cc(S(=O)(=O)NC(C(=O)NCc3cccnc3)c3ccccc3)ccc2n(C)c1=O (configuration not stated) | 1 | -0.056 | -13 | 10 | 1.4 | 5 | . | .
CSc1nnc2c(n1)OC(c1cccn1C)N(C(C)=O)c1ccccc1-2 (configuration not stated) | 1 | -5.7* | -11 | -2 | 0.36 | 6 | 158* | 201
Cc1cc(C(=O)NCCCn2ccnc2)sc1-c1ccccc1 | -13 | -3.3* | 1 | -21 | -1.3 | -2 | 616 | 211
O=C(CCNS(=O)(=O)c1cccc2nsnc12)N1CCN(c2ccccn2)CC1 | 0 | -2* | 2 | 0 | -0.3 | 9 | 42* | 242
CC1(C)CC(=O)CC(=NCC(=O)O)C1 | -3 | -2.6* | -2 | 1 | 0.54 | -10 | 665 | 268
O=C(NCCN1CCCC1)c1ccc2c(c1)N(Cc1ccc(F)cc1)C(=O)c1ccccc1S2=O (configuration not stated) | 5 | -1.1* | -6 | -3 | 0.013 | -20 | 505 | 244
CN(Cc1ccc(-n2cccn2)cc1)C(=O)c1cnn2c1NC(c1ccco1)CC2C(F)(F)F (configuration not stated) | 0 | -0.87 | -2 | -2 | 1.3 | 18 | . | .
CCCS(=O)(=O)N1CCC(C(=O)NCCN(C)Cc2ccccc2)CC1 | 2 | -0.31 | 10 | -2 | -1.1 | 4 | . | .
CCCCc1cc(=O)oc2c(CN3CCCC3)c(O)ccc12 | i | -2.3* | -8 | 3 | -0.65 | -31 | 522 | 190
O=C(OCn1nnc2ccccc2c1=O)c1cc2ccccc2o1 | 1 | -0.1 | -8 | -2 | -0.038 | 6 | . | .
Cc1ccc2c(c1)NC(=O)C(CC(=O)Nc1ccc(CN3CCC(C)CC3)cc1)O2 (configuration not stated) | 2 | -9.3* | -2 | -6 | -0.07 | -9 | 14* | 231
